# This is a sample that favours compounds with a hit; in the whole collection about 2.3% have one here.
# CHO-K1 Ca ag = nonselective activator or artifact in parental CHO-K1 cells | Fluo-8 calcium fluorescence; scaled to maximal ATP response, vehicle zero | activation, % at 3 µM | 0.48% of 360,000 active; in the data active = activation above about 15%;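 note: untransfected CHO-K1 host cells lacking M1 receptor as counterscreen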
# CHO-K1 Ca antag = counter-screen for M1 antagonists: effect in parental CHO-K1 cells; 0.6% of 360,000 active; ATP-induced calcium, Fluo-8 fluorescence; inhibition, % at 3 µM; AID 602250;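 active = inhibition above a per-plate cutoff, the plate's mean sample inhibition plus 3 SD, cut at about 24% in these data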;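 note: 0% = DMSO plus EC80 ATP and 100% = DMSO alone without ATP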
# CHRM1 PAM = human CHRM1 positive allosteric modulation; P11229; CHO-K1 hM1, Fluo-8 calcium fluorescence, ACh EC20; 0% = ACh EC20, 100% = maximal ACh; 0.088% of 360,000 active; AID 588819; activation, % at 3 µM; in the data active = activation above about 19%, passing the limit was not always enough
# Target sequence (P11229 whole entry, looked up): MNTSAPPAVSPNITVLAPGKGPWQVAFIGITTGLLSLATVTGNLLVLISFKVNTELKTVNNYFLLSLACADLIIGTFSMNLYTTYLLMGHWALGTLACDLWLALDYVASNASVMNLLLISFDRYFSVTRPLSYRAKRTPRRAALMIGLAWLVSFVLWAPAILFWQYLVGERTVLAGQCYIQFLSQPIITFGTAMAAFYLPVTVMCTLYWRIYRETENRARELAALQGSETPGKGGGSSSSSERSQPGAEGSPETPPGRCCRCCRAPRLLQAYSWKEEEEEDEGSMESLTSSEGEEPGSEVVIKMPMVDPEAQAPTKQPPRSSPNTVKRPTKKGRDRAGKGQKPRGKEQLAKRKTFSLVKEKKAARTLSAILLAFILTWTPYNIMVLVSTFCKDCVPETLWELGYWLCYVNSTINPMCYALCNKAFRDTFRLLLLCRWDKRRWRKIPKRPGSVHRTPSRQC
# M1 ag = activates human CHRM1 receptor. P11229. CHO-K1 hM1, Fluo-8 calcium fluorescence, agonist mode; 0% DMSO, 100% acetylcholine EC100. activation, % at 3 µM. 0.33% of 360,000 active. AID 588814;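 active = activation above the run's mean compound activation plus 3 SD, cut at about 16% in these data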;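 note: peak over basal fluorescence ratio within a 140 s kinetic read after compound addition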
# M1 antag = blocks human M1 muscarinic receptor; inhibition, % at 3 µM; CHO-K1 hM1, Fluo-8 calcium fluorescence, ACh EC80 antagonist; P11229; 1.3% of 360,000 active; AID 588852;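 active = percent inhibition above its own plate's cutoff, namely the mean of that plate's compound wells plus 3 SD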;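 note: peak over basal fluorescence ratio during 140 s after agonist addition; 0% = ACh EC80 plus DMSO and 100% = DMSO alone without agonist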
# M1 PAM parental = counter-screen for M1 PAMs: effect in parental CHO-K1 cells | ATP EC20, Fluo-8 calcium fluorescence; 0% at ATP EC20, 100% at ATP max | activation, % at 3 µM | 0.02% of 360,000 active;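 active = activation above the run cutoff, the mean activation of all test compounds plus 3 SD, cut at about 40% in these data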;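 note: peak over basal fluorescence ratio in a 140 s read after ATP addition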
# Starred values were filed as active, the others as inactive; . = no result given.
SMILES,CHO-K1 Ca ag,CHO-K1 Ca antag,CHRM1 PAM,M1 ag,M1 antag,M1 PAM parental
c1ccc2c(c1)CN(Cc1ccc3c(c1)OCO3)Cc1cnnn1-2,0,27*,0,-7,-4,0
O=C(Nc1ccccc1)NC1CC2CCC(C1)N2 (stereo not given),0,-1,-17,-5,31*,8
CCOC(=O)[C@]12Cc3cc4ccccc4cc3[C@H]1N(Cc1ccccc1)C(=O)c1cc(OC)ccc12,1,-4,.,.,.,-8
CC(=O)Nc1cc([As](=O)(O)O)ccc1O,0,-11,-6,20*,-18,6
C=CCC1(Nc2ccccc2)CC(C)N(C)CC1C (stereo not given),0,20,-27,-8,97*,-29
CN(C)C(=O)Oc1ccc2nnc3ccnn3c2c1,2,-16,-2,-6,7,6
O=c1[nH]c(=O)n(Cc2ccccc2Cl)c(O)c1C=Nc1ccc(F)cc1,0,-7,14,-4,-12,13
Oc1ccc(Cl)c(Cl)c1Cl,8,-8,-23,-2,24*,-11
Oc1ccc(-[n+]2c(-c3ccccc3)cc(-c3ccccc3)cc2-c2ccccc2)cc1,0,-1,-16,-11,18,7
CCC(C)n1c(O)c(C=NCC2CCCO2)c(=O)[nH]c1=S (stereo not given),1,-9,23,-5,-26,11
COc1cccc(C(c2nnnn2-c2ccc3c(c2)OCCO3)N2CCC(n3c(=O)[nH]c4ccccc43)CC2)c1OC (stereo not given),6,-6,2,20*,16,31
O=[N+]([O-])O[C@H]1CO[C@H]2[C@@H]1OC[C@H]2O[N+](=O)[O-],1,-8,8,-3,-24,22
COc1ccc(OCC#CCN2CCCCCC2)cc1,0,-1,-16,-10,7,8
COc1ccccc1OCC#CCN1CCCCCC1,0,-1,-15,-6,33*,-9
COc1ccccc1OCC(=O)N1CCCC(N2CCN(c3ccc(F)cc3)CC2)C1 (stereo not given),1,1,-3,-4,10,1
COc1ccc(C(=O)C2CCCN(Cc3cnc(C)s3)C2)cc1OC (stereo not given),0,5,-10,-10,5,0
Fc1ccc(C(OCCN2CCCC2)c2ccc(F)cc2)cc1,1,-1,-23,-9,79*,6
COc1ccc(C(=O)C2CCCN(Cc3ccsc3)C2)cc1OC (stereo not given),0,-3,-25,-10,21,17
CCOC(=O)[C@]12Cc3ccc4ccccc4c3[C@H]1N(Cc1ccccc1)C(=O)c1ccccc12,0,-18,.,.,.,5
Cc1cc(Cl)ccc1C(=O)C1CCCN(C2CCSCC2)C1 (stereo not given),0,-15,-33,-13,84*,11
Brc1ccc2c(c1)C(OC1CN3CCC1CC3)c1ccccc1CS2 (stereo not given),3,2,-24,-8,101*,9
COC(=O)C1=C(c2ccc(-c3ccccc3)c(F)c2)C[C@@H]2CC[C@H]1N2C(=O)NCCOc1ccc(OC)cc1,1,-11,-7,-2,21,17
O=C(c1ccc(C(F)(F)F)cc1)C1CCCN(C2CCSCC2)C1 (stereo not given),0,-12,-32,-14,57*,15
CCN(C(=O)COC(=O)c1cc(C)n(C2CC2)c1C)c1ccccc1,1,-4,-1,-3,1,15
COc1ccccc1C1=NCc2nnc(C)n2-c2ccc(Cl)cc21,1,31*,-4,-6,11,-3
CCC(=NCc1cccnc1)c1c(O)n(-c2ccc(Cl)cc2)c(=O)[nH]c1=O,0,-14,-1,-2,-1,3
C[N+]12CCC(CC1)C(C(O)(c1cccc(Cl)c1)c1cccc(Cl)c1)C2 (stereo not given),1,-11,-25,-5,97*,3

# High-throughput results (PubChem)
